Results filed as inconclusive are left out. The source made the active and inactive calls. How the source made its calls, unless noted: active means hit-call score of the fitted dose curve at least 0.9, where 1 is the maximum; inconclusive means response in the unintended direction; inactive means score below 0.9.
Experiments:
[1] = Tanguay_ZF_120hpf_JAW_legacy: (Legacy) Oregon State University Tanguay Lab 120 Hour Post-fertilization zebrafish Assay for Jaw Malformation (AID 2283638);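 on AC50: active means more embryos with jaw malformation than DMSO controls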
Method in brief: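 Tropical 5D wild-type embryos, dechorionated with pronase at 4 hpf, were placed singly per well at 6 hpf and statically exposed at 28C until 120 hpf (0.64% DMSO final). Jaw malformation scored as present/absent by brightfield microscopy at 120 hpf, analyzed relative to DMSO.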

[2] = Tanguay_ZF_120hpf_OTIC_legacy: (Legacy) Oregon State University Tanguay Lab 120 Hour Post-fertilization zebrafish Assay for Otic Vesicle Malformation (AID 2283639)
Method in brief: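 Otic vesicle malformation is read as a yes/no morphology call at 120 hpf. Exposure is static at 28C with 0.64% (vol/vol) DMSO; embryos that die are excluded from non-mortality endpoints.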

[3] = Tanguay_ZF_120hpf_PE_legacy: (Legacy) Oregon State University Tanguay Lab 120 Hour Post-fertilization zebrafish Assay for Pericardial Edema (AID 2283640);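 on AC50: potency for increased incidence of pericardial edema versus DMSO baseline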
Method in brief: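 Tropical 5D wild-type zebrafish embryos were exposed statically to 120 hpf at 28C, sealed and foil-covered, in 0.64% DMSO final. Pericardial edema was scored present/absent by brightfield microscopy; dead embryos were not scored.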

[4] = Tanguay_ZF_120hpf_BRAI_legacy: (Legacy) Oregon State University Tanguay Lab 120 Hour Post-fertilization zebrafish Assay for Brain Malformation (AID 2283641)
Method in brief: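 Tropical 5D wild-type zebrafish embryos were exposed statically in sealed, foil-covered plates at 28C until 120 hpf, with 0.64% (vol/vol) final DMSO. Brain malformation was scored present/absent by brightfield microscopy, relative to DMSO baseline.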

[5] = Tanguay_ZF_120hpf_SOMI_legacy: (Legacy) Oregon State University Tanguay Lab 120 Hour Post-fertilization zebrafish Assay for Somite Malformation (AID 2283647)
Method in brief: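 Tropical 5D wild-type zebrafish embryos, dechorionated with pronase at 4 hpf, were placed singly at 6 hpf and statically exposed until 120 hpf at 28C in 0.64% DMSO. Somite malformation was scored present/absent by brightfield microscopy versus DMSO.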

[6] = Tanguay_ZF_120hpf_PFIN_legacy: (Legacy) Oregon State University Tanguay Lab 120 Hour Post-fertilization zebrafish Assay for Pectoral Fin Malformation (AID 2283648);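 further: each larva judged yes or no for fin defect by brightfield with dead larvae skipped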
Method in brief: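 Tropical 5D wild-type embryos, dechorionated with pronase at 4 hpf, were placed singly in wells at 6 hpf and statically exposed until 120 hpf at 28C, sealed and dark, with 0.64% (vol/vol) final DMSO; pectoral fin malformation scored present/absent.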

[7] = Tanguay_ZF_120hpf_CFIN_legacy: (Legacy) Oregon State University Tanguay Lab 120 Hour Post-fertilization zebrafish Assay for Caudal Fin Malformation (AID 2283649)
Method in brief: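 Tropical 5D wild-type embryos, dechorionated with pronase at 4 hpf, were placed singly in wells at 6 hpf and statically exposed to compound at 28C until 120 hpf (0.64% DMSO). Caudal fin malformation was scored present/absent by brightfield microscopy.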

[8] = Tanguay_ZF_120hpf_PIG_legacy: (Legacy) Oregon State University Tanguay Lab 120 Hour Post-fertilization zebrafish Assay for Pigmentation Malformation (AID 2283650)
Method in brief: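 Tropical 5D wild-type zebrafish embryos, dechorionated with pronase at 4 hpf, were exposed singly from 6 hpf to 120 hpf statically at 28C in sealed, dark plates with 0.64% DMSO; pigmentation scored present/absent by brightfield microscopy, fitted against DMSO.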

[9] = Tanguay_ZF_120hpf_CIRC_legacy: (Legacy) Oregon State University Tanguay Lab 120 Hour Post-fertilization zebrafish Assay for Circulatory Malformation (AID 2283651)
Method in brief: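 Using wild-type Tropical 5D zebrafish, we exposed dechorionated embryos from 6 to 120 hpf in embryo medium with 0.64% DMSO. Circulatory defects were scored as present or absent; 5uM trimethyltin chloride served as positive control.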

[10] = Tanguay_ZF_120hpf_TRUN_legacy: (Legacy) Oregon State University Tanguay Lab 120 Hour Post-fertilization zebrafish Assay for Truncated Body (AID 2283655)
Method in brief: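 Tropical 5D wild-type embryos, dechorionated with pronase at 4 hpf, were placed singly in wells at 6 hpf and statically exposed at 28C until 120 hpf, final DMSO 0.64%. Truncated body was scored present/absent by brightfield microscopy.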

[11] = Tanguay_ZF_120hpf_NC_legacy: (Legacy) Oregon State University Tanguay Lab 120 Hour Post-fertilization zebrafish Assay for Notochord and Tail Malformation (AID 2283656)
Method in brief: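 Dechorionated 5D zebrafish, 1/well from 6 hpf; static exposure to 120 hpf, 28C, sealed, dark; final DMSO 0.64% v/v. NC scored binary (present/absent); dead embryos not scored. Fit vs DMSO baseline, gain direction.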

[12] = tested on: Thyroperoxidase (TPO), gene 54314; test: CCTE_Simmons_AUR_rTPO: CCTE's Amplex UltraRed Assay for Thyroperoxidase (TPO) Inhibition, Simmons Lab (AID 2283662);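 further: potency for loss of signal meaning inhibition of peroxidase activity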
Method in brief: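 Endpoint is decreased Amplex UltraRed fluorescence after a 30-min, 37C reaction of rat thyroid microsomes with 300 uM H2O2. Eight test concentrations (5 nM–87.5 uM final) in 0.5% DMSO, three biological replicates each.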

[13] = CCTE_Simmons_CellTiterGLO_HEK293T: Viability Assessment in CCTE's Assays for Thyroperoxidase (TPO) Inhibition, Simmons Lab (AID 2283665);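 further: cells exposed to compound for 24 h before readout; actives reduce ATP signal below DMSO vehicle meaning cytotoxicity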
Method in brief: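 Cytotoxicity counter-screen: human HEK293T cells in low-serum (1% FBS) medium receive test chemical, 5 nM to 87.5 uM final, for 24 h; ATP is quantified by luciferase luminescence.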

[14] = Tanguay_ZF_120hpf_TR_legacy: (Legacy) Oregon State University Tanguay Lab 120 Hour Post-fertilization zebrafish Assay for Touch Response (AID 2283667)
Method in brief: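 Tropical 5D wild-type zebrafish embryos were exposed statically in sealed, foil-covered plates at 28C until 120 hpf, with 0.64% (vol/vol) final DMSO. Touch response was scored as present or absent; embryos that died were not scored.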

[15] = Tanguay_ZF_120hpf_SWIM_legacy: (Legacy) Oregon State University Tanguay Lab 120 Hour Post-fertilization zebrafish Assay for Swim Bladder Malformation (AID 2283654);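 further: swim bladder malformation in each larva scored yes or no under brightfield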
Method in brief: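 Dechorionated Tropical 5D wild-type embryos, placed singly from 6 hpf, were statically exposed at 28C to 120 hpf with 0.64% DMSO final; swim bladder malformation was scored present/absent by brightfield microscopy, gain of signal relative to DMSO controls.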

[16] = read-out: solute carrier (SLC22A6), SLC22A6 (gene 9356); test: LTEA_HepaRG_SLC22A6: Life Technologies and Expression Analysis (LTEA) Assay for solute carrier (SLC22A6) using HepaRG (AID 2283653; active means hit-call score of the fitted dose curve at least 0.9, where 1 is the maximum; inactive means score below 0.9); details: mRNA level, 48 h; actives raise or lower the signal
Method in brief: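 Differentiated human HepaRG cells were exposed for 48 h in serum-free induction medium to eight concentrations (top 100 uM, half-log steps, 0.5% DMSO), in duplicate. SLC22A6 mRNA was quantified by qRT-PCR, normalised to ACTB, GAPDH and POLR2A, and fitted bidirectionally against DMSO.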

[17] = read-out: solute carrier (SLC10A1), SLC10A1 (gene 6554); test: LTEA_HepaRG_SLC10A1: Life Technologies and Expression Analysis (LTEA) Assay for solute carrier (SLC10A1) using HepaRG (AID 2283657; active means hit-call score of the fitted dose curve at least 0.9, where 1 is the maximum; inactive means score below 0.9); details: mRNA level, 48 h; actives raise or lower the signal
Method in brief: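 Differentiated HepaRG cells were plated 48 h, then exposed in serum-free induction medium for 48 h to 8 concentrations (top 100 uM, half-log steps, 0.5% DMSO). SLC10A1 mRNA was quantified by qRT-PCR normalized to ACTB, GAPDH, POLR2A; bidirectional fit versus DMSO.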

[18] = read-out: matrix metalloproteinase-1 (MMP1), MMP1 (gene 4312); test: LTEA_HepaRG_MMP1: Life Technologies and Expression Analysis (LTEA) Assay for matrix metalloproteinase-1 (MMP1) using HepaRG (AID 2283658; active means hit-call score of the fitted dose curve at least 0.9, where 1 is the maximum; inactive means score below 0.9); details: mRNA level, 48 h; actives raise or lower the signal
Method in brief: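 Differentiated HepaRG cells, plated 48 h then switched to serum-free induction medium, were exposed in duplicate for 48 h to eight half-log concentrations up to 100 uM in 0.5% DMSO; MMP1 mRNA measured by qRT-PCR, normalized to ACTB, GAPDH, POLR2A.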

[19] = read-out: Cytochrome P450 (CYP24A1_1), CYP24A1 (gene 1591); test: LTEA_HepaRG_CYP24A1_1: Life Technologies and Expression Analysis (LTEA) Assay for Cytochrome P450 (CYP24A1_1) using HepaRG (AID 2283671; active means hit-call score of the fitted dose curve at least 0.9, where 1 is the maximum; inactive means score below 0.9); details: mRNA level, 48 h; actives raise or lower the signal
Method in brief: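 HepaRG, 48 h exposure, 8-pt half-log series from 100 uM in 0.5% DMSO, duplicates. Readout: TaqMan qRT-PCR of CYP24A1 mRNA, housekeeping-normalized (ACTB/GAPDH/POLR2A). Bidirectional curve fit vs DMSO baseline.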

COC(=O)Nc1nc2ccccc2[nH]1
outcome [1]: inactive | outcome [2]: inactive | outcome [3]: inactive | outcome [4]: inactive | outcome [5]: inactive | outcome [6]: inactive | outcome [7]: inactive | outcome [8]: inactive | outcome [9]: inactive | outcome [10]: inactive | outcome [11]: inactive | AC50 [12]: 24.5 µM (active) | AC50 [13]: 1.41 µM (active) | outcome [14]: inactive

CCCSC(=O)N(CCC)CCC
outcome [1]: inactive | outcome [2]: inactive | outcome [3]: inactive | outcome [4]: inactive | outcome [5]: inactive | outcome [6]: inactive | outcome [7]: inactive | outcome [8]: inactive | outcome [9]: inactive | outcome [10]: inactive | outcome [11]: inactive | outcome [14]: inactive

c1ccc(C2CO2)cc1 (stereo not given)
outcome [1]: inactive | outcome [2]: inactive | outcome [3]: inactive | outcome [4]: inactive | outcome [5]: inactive | outcome [6]: inactive | outcome [7]: inactive | outcome [8]: inactive | outcome [9]: inactive | outcome [15]: inactive | outcome [10]: inactive | outcome [11]: inactive | outcome [14]: inactive

CCOC(=O)[C@]1(c2ccccc2)Oc2ccccc2[C@@H]1N
outcome [1]: inactive | outcome [2]: inactive | outcome [3]: inactive | outcome [4]: inactive | outcome [5]: inactive | outcome [8]: inactive | outcome [9]: inactive | outcome [10]: inactive | outcome [11]: inactive | AC50 [12]: 12.6 µM (active) | AC50 [13]: 36.6 µM (active) | outcome [14]: inactive

Cn1cc(-c2ccccc2)c(=O)c(-c2cccc(C(F)(F)F)c2)c1
outcome [1]: inactive | outcome [2]: inactive | outcome [3]: inactive | outcome [4]: inactive | outcome [5]: inactive | outcome [6]: inactive | outcome [7]: inactive | outcome [8]: inactive | outcome [9]: inactive | outcome [10]: inactive | outcome [11]: inactive | AC50 [14]: 41.1 µM (active)

Cc1cccc(N)c1N
outcome [1]: inactive | outcome [2]: inactive | AC50 [3]: 54 µM (active) | outcome [4]: inactive | outcome [5]: inactive | outcome [6]: inactive | outcome [7]: inactive | outcome [8]: inactive | outcome [9]: inactive | outcome [10]: inactive | outcome [11]: inactive | AC50 [12]: 2.35 µM (active) | AC50 [13]: 4.54 µM (active) | outcome [14]: inactive

CC(C)(O)c1cnn2c(-c3ccc(F)c(-c4c(F)cccc4C#N)c3)cnc2n1
outcome [1]: inactive | outcome [2]: inactive | outcome [3]: inactive | outcome [4]: inactive | outcome [5]: inactive | outcome [6]: inactive | outcome [7]: inactive | outcome [8]: inactive | outcome [9]: inactive | outcome [15]: inactive | outcome [10]: inactive | outcome [14]: inactive

C[C@]12C=CC3=C4CCC(=O)C=C4CC[C@H]3[C@@H]1CC[C@@H]2O
AC50 [1]: 30.5 µM (active) | outcome [2]: inactive | AC50 [3]: 29.9 µM (active) | AC50 [4]: 27.1 µM (active) | outcome [5]: inactive | outcome [6]: inactive | outcome [7]: inactive | outcome [8]: inactive | outcome [9]: inactive | outcome [16]: inactive | outcome [15]: inactive | outcome [10]: inactive | outcome [11]: inactive | AC50 [17]: 16.1 µM (active) | outcome [18]: inactive | AC50 [12]: 7.23 µM (active) | AC50 [13]: 6.42 µM (active) | outcome [14]: inactive | outcome [19]: inactive

CCCCCCCCCCCCCN1CC(C)OC(C)C1 (stereo not given)
outcome [1]: inactive | outcome [2]: inactive | outcome [3]: inactive | outcome [4]: inactive | outcome [5]: inactive | outcome [6]: inactive | outcome [7]: inactive | outcome [8]: inactive | outcome [9]: inactive | outcome [15]: inactive | outcome [10]: inactive | outcome [14]: inactive
